# Measurements published in article PMC11006913.
# Experiments:
# Experiment in all cases: PBM; 200 nM protein, PBS
# Conditions in all cases: dsDNA, one strand shown
# HOXC9 [1] = target: HOXC9 (Homo sapiens, UniProt P31274 178-260, K195R)
# HOXC10 [2] = target: HOXC10 (Homo sapiens, UniProt Q9NYD6 254-340)
# HOXC9 [3] = target: HOXC9 (Homo sapiens, UniProt P31274 178-260)
# HOXC9 [4] = target: HOXC9 (Homo sapiens, UniProt P31274 178-260, R193K)
# HOXC10 [5] = target: HOXC10 (Homo sapiens, UniProt Q9NYD6 254-340, K271E)
# HOXC9 [6] = target: HOXC9 (Homo sapiens, UniProt P31274 178-260, R222W)
# HOXA4 [7] = target: HOXA4 (Homo sapiens, UniProt Q00056 201-287, W262R)
# HOXA4 [8] = target: HOXA4 (Homo sapiens, UniProt Q00056 201-287)
# HOXA4 [9] = target: HOXA4 (Homo sapiens, UniProt Q00056 201-287, W262F)
# MSX2 [10] = target: MSX2 (Homo sapiens, UniProt P35548 130-214, R199I)
# ALX3 [11] = target: ALX3 (Homo sapiens, UniProt O95076 139-225, N203Q)
# MSX2 [12] = target: MSX2 (Homo sapiens, UniProt P35548 130-214)
# ALX3 [13] = target: ALX3 (Homo sapiens, UniProt O95076 139-225)
# ALX3 [14] = target: ALX3 (Homo sapiens, UniProt O95076 139-225, L168Q)
# ALX3 [15] = target: ALX3 (Homo sapiens, UniProt O95076 139-225, L168V)
# MSX2 [16] = target: MSX2 (Homo sapiens, UniProt P35548 130-214, F161Y)
# ALX3 [17] = target: ALX3 (Homo sapiens, UniProt O95076 139-225, N203S)
# HOXD13 [18] = target: HOXD13 (Homo sapiens, UniProt P35453 263-343, T313R)
# HOXD13 [19] = target: HOXD13 (Homo sapiens, UniProt P35453 263-343)
# HOXD13 [20] = target: HOXD13 (Homo sapiens, UniProt P35453 263-343, T313A)
# PRRX1 [21] = target: PRRX1 (Homo sapiens, UniProt P54821 80-166, F113S)
# PRRX1 [22] = target: PRRX1 (Homo sapiens, UniProt P54821 80-166)
# Sequence of PRRX1 (Homo sapiens, UniProt P54821 80-166) (P54821 80-166): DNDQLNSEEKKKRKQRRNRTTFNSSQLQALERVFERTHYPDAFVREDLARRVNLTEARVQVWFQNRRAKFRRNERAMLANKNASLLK
# Sequence of HOXA4 (Homo sapiens, UniProt Q00056 201-287) (Q00056 201-287): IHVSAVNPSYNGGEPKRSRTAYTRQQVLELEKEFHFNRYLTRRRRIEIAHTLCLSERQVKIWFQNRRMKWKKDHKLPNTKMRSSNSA
# Sequence of HOXC9 (Homo sapiens, UniProt P31274 178-260, R193K) (P31274 178-260 R193K): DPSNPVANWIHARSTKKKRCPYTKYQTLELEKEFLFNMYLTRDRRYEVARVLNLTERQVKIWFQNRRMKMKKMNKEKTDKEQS
# Sequence of HOXA4 (Homo sapiens, UniProt Q00056 201-287, W262F) (Q00056 201-287 W262F): as the sequence (Q00056 201-287) above, with W62F counted along it
# Sequence of HOXC10 (Homo sapiens, UniProt Q9NYD6 254-340, K271E) (Q9NYD6 254-340 K271E): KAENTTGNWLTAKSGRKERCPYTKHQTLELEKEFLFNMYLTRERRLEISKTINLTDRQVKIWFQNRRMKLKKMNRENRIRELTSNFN
# Sequence of HOXC9 (Homo sapiens, UniProt P31274 178-260, R222W) (P31274 178-260 R222W): as the sequence (P31274 178-260 R193K) above, with K16R, R45W counted along it
# Sequence of HOXC9 (Homo sapiens, UniProt P31274 178-260, K195R) (P31274 178-260 K195R): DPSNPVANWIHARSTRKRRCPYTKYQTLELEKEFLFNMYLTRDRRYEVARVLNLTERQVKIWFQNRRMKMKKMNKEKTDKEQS
# Sequence of HOXC9 (Homo sapiens, UniProt P31274 178-260) (P31274 178-260): as the sequence (P31274 178-260 R193K) above, with K16R counted along it
# Sequence of HOXA4 (Homo sapiens, UniProt Q00056 201-287, W262R) (Q00056 201-287 W262R): as the sequence (Q00056 201-287) above, with W62R counted along it
# Sequence of HOXC10 (Homo sapiens, UniProt Q9NYD6 254-340) (Q9NYD6 254-340): as the sequence (Q9NYD6 254-340 K271E) above, with E18K counted along it
# Sequence of HOXD13 (Homo sapiens, UniProt P35453 263-343, T313A) (P35453 263-343 T313A): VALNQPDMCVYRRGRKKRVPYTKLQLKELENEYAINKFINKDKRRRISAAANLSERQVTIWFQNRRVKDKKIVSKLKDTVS
# Sequence of HOXD13 (Homo sapiens, UniProt P35453 263-343, T313R) (P35453 263-343 T313R): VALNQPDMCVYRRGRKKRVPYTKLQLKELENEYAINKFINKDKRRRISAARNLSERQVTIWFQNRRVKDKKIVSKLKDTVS
# Sequence of ALX3 (Homo sapiens, UniProt O95076 139-225) (O95076 139-225): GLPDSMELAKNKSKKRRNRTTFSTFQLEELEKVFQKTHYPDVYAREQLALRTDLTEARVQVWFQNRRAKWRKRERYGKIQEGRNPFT
# Sequence of ALX3 (Homo sapiens, UniProt O95076 139-225, L168V) (O95076 139-225 L168V): as the sequence (O95076 139-225) above, with L30V counted along it
# Sequence of HOXD13 (Homo sapiens, UniProt P35453 263-343) (P35453 263-343): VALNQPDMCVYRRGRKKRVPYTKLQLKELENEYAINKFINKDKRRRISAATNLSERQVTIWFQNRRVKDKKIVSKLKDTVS
# Sequence of MSX2 (Homo sapiens, UniProt P35548 130-214, F161Y) (P35548 130-214 F161Y): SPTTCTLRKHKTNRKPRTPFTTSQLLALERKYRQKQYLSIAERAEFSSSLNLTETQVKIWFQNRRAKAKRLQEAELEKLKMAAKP
# Sequence of MSX2 (Homo sapiens, UniProt P35548 130-214) (P35548 130-214): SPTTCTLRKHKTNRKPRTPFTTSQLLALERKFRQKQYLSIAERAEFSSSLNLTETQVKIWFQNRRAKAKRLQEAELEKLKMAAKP
# Sequence of MSX2 (Homo sapiens, UniProt P35548 130-214, R199I) (P35548 130-214 R199I): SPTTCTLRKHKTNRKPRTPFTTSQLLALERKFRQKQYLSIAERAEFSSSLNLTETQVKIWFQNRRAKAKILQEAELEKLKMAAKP
# Sequence of ALX3 (Homo sapiens, UniProt O95076 139-225, N203S) (O95076 139-225 N203S): as the sequence (O95076 139-225) above, with N65S counted along it
# Sequence of ALX3 (Homo sapiens, UniProt O95076 139-225, N203Q) (O95076 139-225 N203Q): as the sequence (O95076 139-225) above, with N65Q counted along it
# Sequence of ALX3 (Homo sapiens, UniProt O95076 139-225, L168Q) (O95076 139-225 L168Q): as the sequence (O95076 139-225) above, with L30Q counted along it
# Sequence of PRRX1 (Homo sapiens, UniProt P54821 80-166, F113S) (P54821 80-166 F113S): as the sequence (P54821 80-166) above, with F34S counted along it
sequence,measurement,setting,value
CTCGCGAG,binding signal,HOXC9 [1],"9.76 upbm affinity estimate (log intensity, higher = more binding, comparable within an allelic series)"
same,binding signal,HOXC10 [2],"10 upbm affinity estimate (log intensity, higher = more binding, comparable within an allelic series)"
same,binding signal,HOXC9 [3],"9.82 upbm affinity estimate (log intensity, higher = more binding, comparable within an allelic series)"
same,binding signal,HOXC9 [4],"9.78 upbm affinity estimate (log intensity, higher = more binding, comparable within an allelic series)"
same,binding signal,HOXC10 [5],"10.1 upbm affinity estimate (log intensity, higher = more binding, comparable within an allelic series)"
same,binding signal,HOXC9 [6],"9.89 upbm affinity estimate (log intensity, higher = more binding, comparable within an allelic series)"
GTTCTTAA,binding signal,HOXA4 [7],"10.3 upbm affinity estimate (log intensity, higher = more binding, comparable within an allelic series)"
same,binding signal,HOXA4 [8],"11.4 upbm affinity estimate (log intensity, higher = more binding, comparable within an allelic series)"
same,binding signal,HOXA4 [9],"10.5 upbm affinity estimate (log intensity, higher = more binding, comparable within an allelic series)"
ATGACAGC,binding signal,HOXA4 [7],"10.2 upbm affinity estimate (log intensity, higher = more binding, comparable within an allelic series)"
same,binding signal,HOXA4 [8],"11.3 upbm affinity estimate (log intensity, higher = more binding, comparable within an allelic series)"
same,binding signal,HOXA4 [9],"10.5 upbm affinity estimate (log intensity, higher = more binding, comparable within an allelic series)"
AGCCCTCC,binding signal,HOXC9 [1],"9.66 upbm affinity estimate (log intensity, higher = more binding, comparable within an allelic series)"
same,binding signal,HOXC10 [2],"10 upbm affinity estimate (log intensity, higher = more binding, comparable within an allelic series)"
same,binding signal,HOXC9 [3],"9.73 upbm affinity estimate (log intensity, higher = more binding, comparable within an allelic series)"
same,binding signal,MSX2 [10],"9.53 upbm affinity estimate (log intensity, higher = more binding, comparable within an allelic series)"
same,binding signal,ALX3 [11],"7.79 upbm affinity estimate (log intensity, higher = more binding, comparable within an allelic series)"
same,binding signal,HOXC9 [4],"9.66 upbm affinity estimate (log intensity, higher = more binding, comparable within an allelic series)"
same,binding signal,HOXC10 [5],"10 upbm affinity estimate (log intensity, higher = more binding, comparable within an allelic series)"
same,binding signal,MSX2 [12],"9.44 upbm affinity estimate (log intensity, higher = more binding, comparable within an allelic series)"
same,binding signal,ALX3 [13],"7.83 upbm affinity estimate (log intensity, higher = more binding, comparable within an allelic series)"
same,binding signal,ALX3 [14],"7.75 upbm affinity estimate (log intensity, higher = more binding, comparable within an allelic series)"
same,binding signal,HOXC9 [6],"9.65 upbm affinity estimate (log intensity, higher = more binding, comparable within an allelic series)"
same,binding signal,ALX3 [15],"7.79 upbm affinity estimate (log intensity, higher = more binding, comparable within an allelic series)"
same,binding signal,MSX2 [16],"9.49 upbm affinity estimate (log intensity, higher = more binding, comparable within an allelic series)"
same,binding signal,ALX3 [17],"7.76 upbm affinity estimate (log intensity, higher = more binding, comparable within an allelic series)"
ATTTACGA,binding signal,HOXC9 [1],"12.4 upbm affinity estimate (log intensity, higher = more binding, comparable within an allelic series)"
same,binding signal,HOXC10 [2],"12.3 upbm affinity estimate (log intensity, higher = more binding, comparable within an allelic series)"
same,binding signal,HOXC9 [3],"12.6 upbm affinity estimate (log intensity, higher = more binding, comparable within an allelic series)"
same,binding signal,HOXD13 [18],"10.9 upbm affinity estimate (log intensity, higher = more binding, comparable within an allelic series)"
same,binding signal,HOXC9 [4],"12.4 upbm affinity estimate (log intensity, higher = more binding, comparable within an allelic series)"
same,binding signal,HOXD13 [19],"12 upbm affinity estimate (log intensity, higher = more binding, comparable within an allelic series)"
same,binding signal,HOXC10 [5],"11.8 upbm affinity estimate (log intensity, higher = more binding, comparable within an allelic series)"
same,binding signal,HOXD13 [20],"11.8 upbm affinity estimate (log intensity, higher = more binding, comparable within an allelic series)"
same,binding signal,HOXC9 [6],"10.9 upbm affinity estimate (log intensity, higher = more binding, comparable within an allelic series)"
AAGCTAAT,binding signal,HOXA4 [7],"10.3 upbm affinity estimate (log intensity, higher = more binding, comparable within an allelic series)"
same,binding signal,HOXA4 [8],"12.3 upbm affinity estimate (log intensity, higher = more binding, comparable within an allelic series)"
CGCTTAAC,binding signal,HOXA4 [7],"10.2 upbm affinity estimate (log intensity, higher = more binding, comparable within an allelic series)"
same,binding signal,HOXA4 [8],"11.2 upbm affinity estimate (log intensity, higher = more binding, comparable within an allelic series)"
same,binding signal,HOXA4 [9],"10.3 upbm affinity estimate (log intensity, higher = more binding, comparable within an allelic series)"
GAAAACGA,binding signal,HOXA4 [7],"10.1 upbm affinity estimate (log intensity, higher = more binding, comparable within an allelic series)"
same,binding signal,HOXA4 [8],"10.9 upbm affinity estimate (log intensity, higher = more binding, comparable within an allelic series)"
CCCCTCAC,binding signal,HOXC9 [1],"9.6 upbm affinity estimate (log intensity, higher = more binding, comparable within an allelic series)"
same,binding signal,PRRX1 [21],"9.49 upbm affinity estimate (log intensity, higher = more binding, comparable within an allelic series)"
same,binding signal,HOXC9 [3],"9.72 upbm affinity estimate (log intensity, higher = more binding, comparable within an allelic series)"
same,binding signal,HOXC9 [4],"9.5 upbm affinity estimate (log intensity, higher = more binding, comparable within an allelic series)"
same,binding signal,HOXC9 [6],"9.75 upbm affinity estimate (log intensity, higher = more binding, comparable within an allelic series)"
same,binding signal,PRRX1 [22],"9.53 upbm affinity estimate (log intensity, higher = more binding, comparable within an allelic series)"
